Data taken from PubChem BioAssay (NCATS).
Inconclusive results are not listed. Unmarked numbers belong to inactive results. Activity calls are given as the source filed them. Calls come from the whole dose curve; as a rule, active = well fitted activation curve with a large enough effect; inconclusive = small, poorly fitted or top-dose-only effect; inactive = flat fitted curve, though single readings scatter.

Assay: Validation screen for small molecules that induce DNA re-replication in SW480 colon adenocarcinoma cells (AID 504364); for activity (re-replication induction): 0% is about no effect
Settings: DNA re-replication phenotype (high-content imaging); series mostly up to 46.1 µM; activity (re-replication induction): at the top concentration
From the text: H Molecular Libraries Probe Production Network [MLPCN]
NIH Chemical Genomics Center [NCGC]
Assay Provider: Melvin DePamphilis, NICHD, NIH
Eukaryotic cells normally restrict genome duplication to once per cell division. When this process is aberrant, DNA re-replication occurs when cells reinitiate DNA replication before the first round of replication is complete. DNA re-replication induces the DNA damage response, arrests cell proliferation, and triggers apoptosis. The cell cycle components cyclin A, Cdt-1, Cdc6 and geminin are critical regulators of this process and their misregulation results in DNA re-replication in normal and cancer cells. To identify compounds that induce re-replication in normal cells, an image-based assay was used to measure DNA content of nuclei, as detected by the fluorescent DNA binding dye, Hoechst. Cell nuclei were imaged by a fluorescence scanning plate imager and compounds that induce DNA re-replication were identified by the increase of nuclei with elevated fluorescence intensity.#
For screening, 250 cells in 5 uL/well were dispensed into black clear 1536-well plates (Aurora) using a solenoid-based dispenser. Following transfer of 23 nL compound or DMSO vehicle by a pin tool, the plates were incubated 48 hr at 37 C and 5% CO2. After addition of 1 uL/well Hoescht stain, the plates were incubated 40 min at 37 C, 5% CO2 and total intensity of fluorescent objects (nuclei) were enumerated by an Acumen Explorer Ex3 (TTP LabTech) fluorescence scanning plate imager (405 nm excitation, 500-530 nm emission).
Keywords: NIH Roadmap, MLPCN, MLI, MLSMR, qHTS, NCGC, DNA replication, cancer
Potency is the fitted concentration of half-maximal effect.

SMILES	activity (re-replication induction)	Potency
CC(=O)OCC1=C(C(=O)[O-])N2C(=O)[C@@H](NC(=O)CCC[C@@H](N)C(=O)[O-])[C@H]2SC1.[Zn+2]	-6.87%	–
COc1ccc(-n2nc(C(F)(F)F)cc2-c2ccc(Cl)cc2)cc1	5.15%	–
COc1cc(CCN)ccc1O	1.73%	–
N[C@@H](Cn1cc(I)c(=O)[nH]c1=O)C(=O)O	4.99%	–
N[C@H](CCCCCP(=O)(O)O)C(=O)O	1.2%	–
C[N+]1(C)CCc2cc3c(cc2C1C1OC(=O)c2c1ccc1c2OCO1)OCO3 (configuration not stated)	-5.91%	–
CN1CCN(c2ccc3ccccc3n2)CC1	-11.6%	–
COC(=O)c1cc2c(cn1)[nH]c1ccccc12	-0.86%	–
CN1CCc2cc(O)cc3c2C1Cc1ccc(O)c(O)c1-3 (configuration not stated)	9.49%	–
CC(O)C(C)OC(=O)[C@@H]1C[C@@H]2c3cccc4c3c(cn4C(C)C)C[C@H]2N(C)C1 (some centres not stated)	0.818%	–
CP(=O)(O)CCCN	0.248%	–
O=[N+]([O-])c1ccc(O[C@@H]2O[C@H](CO)[C@@H](O)[C@H](O)[C@H]2F)c([N+](=O)[O-])c1	1.2%	–
C=CCN1CCC2(C)c3cc(O)ccc3CC1C2C (configuration not stated)	-14.4%	–
COc1ccc2[nH]cc(CCN(C)C)c2c1	9.66%	–
COc1cc([C@@H]2c3cc4c(cc3[C@H](O)C3COC(=O)[C@@H]32)OCO4)cc(OC)c1OC (some centres not stated)	–	32.6 nM (active)
N#CC(C#N)=Cc1ccc([N+](=O)[O-])c(O)c1	-0.819%	–
COc1ccc(CCN)cc1O	-0.29%	–
